Results filed as inconclusive are left out. Entries that show only a call come without a potency. Active and inactive are the calls of the source. Calls follow the shape of the dose curve; as a rule, active = well fitted inhibition curve with a large enough effect; inconclusive = small, poorly fitted or top-dose-only effect; inactive = no such curve, though single readings can be large or run the other way.
Potency is read from the fitted curve at half-maximal effect.

The experiment is described as follows: Confirmatory fluorescence-based thiol-reactive (MSTI) qHTS assay for identification of artifact compounds. The following applies: MSTI thiol-reactivity probe, 1 h; series mostly up to 39.2 µM. The gist of the method: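 Compounds (qHTS) incubated 1 h at room temperature, light-protected, with 4 uM MSTI in 1X PBS pH 7.4, 2% DMSO. Fluorescence at 525/598 nm normalized to Acetyl-MSTI and MSTI, fitted to Hill equation.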
In general terms: Quantitative high-throughput screening tests each substance at several concentrations.
For the compound `COc1ccccc1N1CCN(S(=O)(=O)c2c(C)nc3sc(C)c(C)n3c2=O)CC1`, the Potency entry was “inactive”. The entry for `O=S1(=O)N=C(Oc2ccc(Br)cc2)c2ccccc21` is “inactive”. Consider `O=C1c2ccccc2C(=O)c2c(O)c(O)cc(O)c21`, for which the Potency was 0.612 µM (active). For the compound `O=S(=O)(O)c1ccc(N=Nc2c(O)ccc3cc(S(=O)(=O)O)ccc23)cc1`, the Potency was 6.12 µM (active). In the case of `COc1ccc(C)cc1NC(=O)CN1C(=O)COc2ccc(S(=O)(=O)NC3CCCC3)cc21`, the Potency entry is “inactive”.

Consider `CCOC(=O)C1CCN(c2nc3ccccc3nc2Cl)CC1`, for which the Potency entry is “inactive”. For `COC(=O)[C@@H]1[C@H]2C[C@H]3c4[nH]c5cc(OC)ccc5c4CCN3C[C@@H]2C[C@@H](OC(=O)c2cc(OC)c(OC)c(OC)c2)[C@@H]1OC` the value was 7.91 µM (active); for `Cc1cc(C)cc(-n2c(SCC(=O)N3CCCCCC3)nc3c([nH]c4ccccc43)c2=O)c1`, “inactive”.

As for `O=C(Nc1cccc(Cc2ccccc2)c1)c1ccc(-c2cccc([N+](=O)[O-])c2)o1`, the Potency result is “inactive”. In the case of `O=C1CCCc2[nH]c(=O)c(-c3nc(-c4cccc([N+](=O)[O-])c4)cs3)cc21`, the Potency is 3.86 µM (active). Take `CCOc1ccc(C(=O)N2CCC(c3nc(-c4ccc(S(=O)(=O)N5CCCC5)cc4)no3)CC2)cc1`: the Potency result was “inactive”. The entry for `O=C(NCc1ccccc1)C1(C(F)(F)F)C/C(=C\CCO)CCCO1` (stereo not given) is “inactive”; for `COc1ccc(NC(=O)Nc2cccc(-c3noc(C)n3)c2)cc1` it is “inactive”. Regarding `Cc1ccc(S(=O)(=O)Nc2ccc(F)cc2C(=O)Nc2nc(-c3ccccc3)cs2)cc1`, the Potency result is “inactive”.

Turning to `CC(C)c1nn2c(=O)cc(COC(=O)c3cccc(NC(=O)COc4ccc(F)cc4)c3)nc2s1`, the Potency result was “inactive”.

The record behind these values is PubChem BioAssay AID1845226 (National Center for Advancing Translational Sciences (NCATS), 2023).
